# NPC1 promoter act – activators of NPC1 promoter | Huh7 NPC1 promoter luciferase reporter, 24 h | hit rate 2.4% among 320,000 | Potency, µM (titrated, usually from 9.22 µM), for inactives: at the top dose activation, most hits filed as activators; further: % of control where 0% means no effect; nearly all actives have a fitted effect of over 60% in size
#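 Huh7 cells stably carrying NPC1 promoter–luciferase, plated in Opti-MEM with 10% FBS for 2 h, were exposed to compound in DMSO for 24 h at 37 °C; luciferase reagent was added for 10 min and luminescence read.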
# SMN2 splice up – enhancers of SMN2 splice variant expression. Potency, µM (titrated, usually from 46.1 µM), for the others: at the top dose activity change, positive = activation, most hits filed as activators. HEK293 SMN2-luciferase splicing reporter, luminescence, 30-36 h. AID 1458. hit rate 2.8% among 210,000; further: % of control where 0% means no effect; nearly all actives have a fitted effect of over 55% in size
#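 HEK293 cells carry an SMN2 […]–luciferase reporter in which exon 7 inclusion puts luciferase in frame. Cells were plated 10-12 h before compound addition, then incubated 30-36 h at 37C. ONE-Glo luminescence was read; sodium butyrate at 4.5 mM final served as control.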
# ELG1 genotox – induces genotoxicity in HEK293T cells with luciferase-tagged ELG1. Potency, µM (series often up to 46 µM), without a hit: at the highest dose activity change, positive = activation, hits mostly activators. hit rate 1.3% among 330,000. HEK293T ELG1-luciferase reporter, luminescence, 16 h; further: % of control where 0% means no effect; nearly all actives have a fitted effect of over 60% in size
#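 DMSO vehicle served as control against compound-treated ELG1-luciferase HEK293T cells; exposure lasted 16 hr at 37 °C and 5% CO2, followed by ONE-Glo luminescence detection after 30 min.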
# ELG1 DNA repair – inhibitors of ELG1-dependent DNA repair in HEK293T cells | HEK293T ELG1-luciferase reporter, luminescence, 16 h; DNA damage induced by 5-fluorouridine | Potency, µM (top dose mostly 46.1 µM), inactives show top-dose activity change, negative = inhibition, usual class: inhibitors | hit rate 2.3% among 330,000 | AID 504467; further: on the % scale 0 is the no-effect control and ±100 the full control effect; nearly all actives have a fitted effect of over 55% in size
#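 Quantitative HTS, concentration-response format. 2,000 cells/well co-treated with 5-fluorouridine and compound, 16 hr in 5% CO2 at 37 °C; ONE-Glo luminescence read after 30 min.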
# FLuc counter – inhibits or activates purified firefly luciferase, miR-21 counter-screen; P08659; purified FLuc, Km substrates, luminescence inhibition; Potency, µM (top dose mostly 57.5 µM), for the others: at the highest dose activity change, negative = inhibition, most hits filed as inhibitors; hit rate 6.9% among 360,000;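 further: plate controls were vehicle for no effect and reference inhibitor for full effect; nearly all actives have a fitted effect of over 55% in size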
# Target sequence (P08659 whole entry, looked up): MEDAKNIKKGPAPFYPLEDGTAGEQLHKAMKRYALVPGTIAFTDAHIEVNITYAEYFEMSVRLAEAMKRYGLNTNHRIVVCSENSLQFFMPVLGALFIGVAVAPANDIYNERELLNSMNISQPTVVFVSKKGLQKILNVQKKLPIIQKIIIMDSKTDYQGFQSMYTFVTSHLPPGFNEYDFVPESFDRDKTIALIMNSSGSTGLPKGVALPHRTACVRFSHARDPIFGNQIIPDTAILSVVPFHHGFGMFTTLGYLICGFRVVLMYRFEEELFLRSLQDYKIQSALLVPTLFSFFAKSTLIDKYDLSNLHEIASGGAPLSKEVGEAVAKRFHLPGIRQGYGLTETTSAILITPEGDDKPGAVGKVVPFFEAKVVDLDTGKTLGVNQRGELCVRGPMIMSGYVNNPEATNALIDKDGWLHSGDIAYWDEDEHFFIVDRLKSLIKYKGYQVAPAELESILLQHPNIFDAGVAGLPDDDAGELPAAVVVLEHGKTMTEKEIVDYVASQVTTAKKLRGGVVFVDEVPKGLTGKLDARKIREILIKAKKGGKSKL
#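 Purified P. pyralis luciferase, 10 nM final, with Km-level 10 uM D-luciferin and 10 uM ATP in 50 mM Tris acetate pH 7.5, 10 mM Mg acetate, 0.01% Tween-20, 0.05% BSA; 6-point qHTS titration about 60 µM downward; luminescence read.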
# Rab9 prom act – activators of Rab9 promoter; Huh7 Rab9 promoter-luciferase reporter, luminescence, 24 h; Potency, µM (titrated, usually from 9.22 µM), for inactives: at the top dose activation, negative = inhibition, actives largely listed as activators; hit rate 2.8% among 320,000; AID 485297; further: % of control where 0% means no effect; nearly all actives have a fitted effect of over 60% in size
#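 Stable Rab9-luc Huh7, 1500 cells/well, 2 h settle; cmpd in DMSO, 24 h, 37 °C/5% CO2; luciferase reagent 10 min RT; luminescence.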
# Starred values were filed as active, the others as inactive; ? = inconclusive; / = not tested or not shown; [ ] = remark or other dose. In the library only some 9.2% were active in any assay of this set; here they are far more common. The call rests on the fitted dose curve; in most records, active means well fitted curve in the direction sought with a large enough effect; inconclusive means small, poorly fitted or top-dose-only effect, or another doubt; inactive means no such curve, though single readings can be large; an effect the other way counts as inactive or inconclusive. Potency means the concentration at half of the fitted maximal effect.
SMILES,NPC1 promoter act,SMN2 splice up,ELG1 genotox,ELG1 DNA repair,FLuc counter,Rab9 prom act
CCOc1ccc(C(=O)NC(C(=O)NCCc2ccc(OC(F)F)cc2)C(C)C)cc1 (stereo not given),-6%,/,-7%,-8%,-2%,-2%
COc1ccc(N2CC(NC(=O)C(c3ccccc3)c3ccccc3)CC2=O)cc1OC (stereo not given),/,/,/,/,-2%,/
COCCSc1nnc(NC(=O)C(C)(C)C)s1,?,/,17%,?,15µM*,?
Cc1ccc(C(=O)n2c(=S)nc3ccccn32)cc1,0.79µM*,2µM*,?,?,0.12µM*,0.63µM*
N/C(=N\OC(=O)c1ccc([N+](=O)[O-])cc1)c1cccnc1,-1%,/,?,?,2.7µM*,-5%
CC(C)c1ccc(CNC(=O)C2CCCN2S(=O)(=O)c2ccccc2)cc1 (stereo not given),-6%,/,-7%,?,-1%,-5%
O=C(N/N=C/c1cc(Br)c(O)c(Br)c1)c1cccc(C(F)(F)F)c1,1%,-23%,2%,-1%,?,-3%
Fc1ccc(Nc2nc(-c3ccncc3)nc3ccccc23)cc1,0%,-21%,0%,2.3µM*,-1%,0%
CC(/C=C/c1ccccc1)=N\NC(=O)c1ccc2c(c1)OCCO2,-6%,-6%,2%,3%,?,-5%
CC(=O)Nc1ccc(CN2CCCCCCC2)cc1,1%,12%,1%,4%,-1%,1%
CCOC(=O)N1CCN(C(=O)CCSc2ccc(C)cc2)CC1,8%,12%,6%,?,-3%,10%
Cc1cccc(N2CCN(CCCNC(=O)c3nnc(Cc4c(F)cccc4Cl)o3)CC2C)c1 (stereo not given),/,-17%,/,/,-5%,/
Cc1ccccc1CNC(=O)Nc1cccs1,29%,15%,8%,?,21µM*,25%
CN(/N=C/c1ccncc1)C1=NCCN1,-3%,/,0%,6%,-2%,8%
Cc1ccc2c(c1)c1c(c(=O)n(Cc3ccccc3)c(=O)n1Cc1cccc(F)c1)n2C,/,/,/,/,-9%,/
CCOC(=O)Cn1nc(/C=C/c2ccc(C)cc2)ccc1=O,4%,0%,-1%,17%,?,1%
O=C(NCCCCCCNC(=O)c1ccccc1O)c1ccccc1O,1%,/,-12%,10µM*,-11%,3%
Cc1ccc(NC(=O)N/C=C/c2ccccc2)cc1,0.89µM*,14µM*,?,?,2.1µM*,1.4µM*
Cc1ccc(/C=C2/C(=O)c3ccc(C(=O)O)cc3C2=O)o1,2%,/,3%,10%,2.7µM*,-16%
c1ccc(OCc2nc(-c3ccncc3)no2)cc1,14%,/,10%,?,?,?
O=C(NC1CCCCC1)c1cc(-c2ccccc2O)on1,?,/,21µM*,?,?,?
CCOc1ccc(/C=N/NC(=O)C(O)c2ccccc2)c(O)c1 (stereo not given),-20%,/,13%,?,?,-9%
CCCCc1nc2c(c3c1C[C@H](C)OC3)CN(C(=O)c1ccco1)CC2,/,-12%[9.22 µM],/,/,/,/
O=C(COC(=O)c1c(Cl)ccc(Cl)c1Cl)NCC1CCCO1 (stereo not given),/,/,-1%,?,/,/
COCC(=O)/C=C1\Sc2ccccc2N1C,1%,16%,16%,?,-8%,0%
SMILES,NPC1 promoter act,SMN2 splice up,ELG1 genotox,ELG1 DNA repair,FLuc counter,Rab9 prom act
O=C(NNc1nc(-c2ccccc2)cs1)c1ccccc1,8%,-2%,-1%,?,?,4%
O=C(Oc1ccccc1C(=O)Nc1ccccc1)c1ccc(Br)c([N+](=O)[O-])c1,1%,-6%,13%,?,15µM*,15%
CSc1ccccc1NC(=O)c1cc2ncc(Br)cn2n1,4%,3.2µM*,?,?,8.5µM*,?
CCCCCn1c(=O)[nH]c2cc(C(=O)N3CCN(c4cccc(OC)c4)CC3)ccc2c1=O,/,-1%,/,/,-1%,/
C=CCC(CC=C)(CNC(=O)C(=O)Nc1cccc(C(F)(F)F)c1)c1ccccc1,/,0%,/,/,-5%,/
O=C(CNc1cccc(S(=O)(=O)N2CCCC2)c1)Nc1cccc(F)c1,5%,/,-6%,-18%,-9%,-12%
C/C(=N\NC(=O)c1ccc(N/N=C(\C)c2ccc(O)cc2)cc1)c1ccc(O)cc1,?,/,0%,8.2µM*,4.8µM*,?
COc1ccc(NC(=S)N2CCN(c3ccc([N+](=O)[O-])cc3)CC2)cc1OC,-12%,-29%,0%,13µM*,-12%,-4%
c1cncc(CSc2ccc(-c3cccnc3)nn2)c1,0%,11%,3%,?,-9%,-2%
Cc1cccc(NC(=O)NNC(=O)c2cc(-c3ccccc3Cl)nc3ccccc23)c1,0%,-14%,-8%,-14%,1%,-4%
CN=c1scc(-c2ccccc2Br)n1/N=C/c1ccc[nH]1,?,/,0.46µM*,?,1.1µM*,?
COc1ccc(-c2cccc(NC(=O)c3ccco3)c2)nn1,3%,/,-14%,?,-18%,2%
O=C(COc1ccc(F)cc1Cl)NC1CCCCCC1,4µM*,/,?,?,8.5µM*,2.2µM*
c1ccc(-c2nnc(NC3=NCCC3)o2)cc1,?,8.9µM*,1.8µM*,?,6µM*,0.35µM*
N/C(=N\OC(=O)c1ccc(Cl)c([N+](=O)[O-])c1)c1ccccc1,-5%,/,13%,?,12µM*,28%
CC(=O)Nc1nc2ccccc2n1CCOc1ccccc1Cl,-5%,-46%,-4%,?,-2%,-11%
CNC(=O)C1(C)C=CCN1C(=O)c1ccccc1 (stereo not given),1%,0%,1%,25%,1%,0%
O=C(NCCc1c[nH]c2ccccc12)c1ccc(Cl)cc1,1.8µM*,/,?,?,11µM*,2.8µM*
CC(C)CN1C(=O)c2ccc(NC(=O)c3ccccc3F)cc2C1=O,29%,11%,?,?,12µM*,?
CCCCc1nc2cc(C(=O)N3CCCCC3C(=O)OC)ccc2o1 (stereo not given),?,/,?,?,15µM*,2.8µM*
COc1ccc(-c2csc(N3C(=N)SCC3=O)n2)cc1,0.45µM*,1µM*,1.6µM*,?,0.43µM*,0.4µM*
O=C(Nc1c2c(nn1-c1ccc(Cl)cc1)CS(=O)(=O)C2)c1ccc(Br)cc1,/,/,/,/,0%,/
COc1ccc(C(=O)NC(=S)Nc2cccc(NC(=O)c3ccco3)c2)cc1[N+](=O)[O-],3%,-4%,5%,?,1%,-2%

# Assay outcomes as filed in PubChem.
